These results are taken from PubChem BioAssay AID652106 (National Center for Advancing Translational Sciences (NCATS), 2013).

Screen size: about 370,000 compounds; about 500 (0.14%) were called active. Inconclusive results (about 2%) are left out. Calls come from the whole dose curve; as a rule, active = well fitted activation curve with a large enough effect; inconclusive = small, poorly fitted or top-dose-only effect; inactive = no such curve, though single readings can be large or run the other way. Shown is part of a subset that was picked to be rich in actives. Where a call stands in place of a potency, no number is given.
Potency is the fitted concentration of half-maximal effect.

A short description of the test: qHTS of alpha-syn Inhibitors. Note: nearly all actives have a fitted effect of over 65% in size. The settings on record: Yeast expressing alpha-synuclein, BacTiter-Glo, 24 h; Potency: growth rescue; series mostly up to 46.1 µM. The text has this:
The goal of this project is to identify new chemical probes capable of reversing the toxicity associated with the Parkinson disease-related protein, alpha-synuclein. Compounds will be selected on their ability to restore growth in yeast cells expressing toxic levels of alpha-synuclein. These compounds will provide a complementary approach to deciphering the tangled mechanisms of toxicity and protection that we have uncovered through genome-wide genetic screens and are beginning to uncover in a large-scale proteomics analysis with mass spectroscopy. To this end, a miniaturized assay was developed to be screened against the Molecular Libraries Small Molecule Repository (MLSMR) to discover alpha-synuclein inhibitors. Please note that in the set-up this yeast-based assay compounds that inhibit as alpha-syn, have a read-out as activators. NIH Chemical Genomics Center [NCGC] NIH Molecular Libraries Probe Centers Network [MLPCN] MLPCN Grant: NS060957 Assay Submitter (PI): Susan Lindquist, Whitehead Institute/MIT
Dispense 2.5 microL yeast galactose medium per 1536-well plate, pin compound, dispense 2.5 microL alpha-synuclein expressing yeast in galactose medium at OD600=0.02 (pregrown in raffinose medium to mid-log phase) per well, incubate for 24 hr at 30 deg C, and cell growth will be measured using 5 microL of Bactiter/Glo reagent to entire plate and read using Luminescence Protocol in ViewLux.
For orientation: Quantitative high-throughput screening tests each substance at several concentrations.
`O=C(Nc1cnccn1)c1cccnc1`: the Potency entry is “inactive”.

Turning to `Oc1ccc(Br)cc1C1C=C(c2ccc3c(c2)OCO3)NC(c2ccc(Cl)cc2)N1` (configuration not stated), the Potency entry was “inactive”.

As for `COc1ccc(C2Nc3ccc(NC(=O)COC(C)=O)cc3C(=O)N2Cc2ccccc2)cc1COc1ccc(NC(C)=O)cc1` (configuration not stated), the Potency result was “inactive”.

With `C/C=C/NNC(=O)Cc1ccc(OC)cc1`, the Potency entry is “inactive”.

As for `COc1ccc(C)cc1NC(=O)C(=O)NCCc1sc(-c2cccc(C)c2)nc1C`, the Potency result was “inactive”.

Consider `Cc1c(CCO)sc[n+]1CC(=O)c1ccc2ccccc2c1`, for which the Potency result was “inactive”.

For `Cc1cc(F)ccc1NC1(c2ccccc2)C(=O)c2ccccc2C1=O`, the Potency result is “inactive”.

`CCOC(=O)Cn1c(=O)n(C2CCCCC2)c2nc(-c3cccc(OC)c3)nc(C(N)=O)c21`: the Potency result was “inactive”.

With `OC(Cc1ccc2ccccc2n1)c1ccc(Cl)c(Cl)c1` (configuration not stated), the Potency result is “inactive”.

Take `CCOc1ccccc1CNC(=O)Nc1cn(CC(C)C)c(=O)c2ccccc12`: the Potency result is “inactive”.

Regarding `CC1COc2ccccc2N1C(=O)c1ccc(F)cc1` (configuration not stated), the Potency entry was “inactive”.

With `CCOC(=O)c1ccc(NC2=CC(c3ccc(OCC)cc3)N(c3ccc(C(=O)OCC)cc3)C2=O)cc1` (configuration not stated), the Potency result was “inactive”.

Consider `COc1ccc(-c2[nH]ncc2CN(C)Cc2c(C)n[nH]c2C)c(OC)c1`, for which the Potency entry was “inactive”.

Consider `O=C1OCCN1C(=O)[C@H]1[C@H](c2ccc(Cl)cc2)C(c2cccc(Cl)c2)=NN1c1ccc(Br)cc1`, for which the Potency entry is “inactive”.

`CCc1ccccc1NC(=O)c1cnn(-c2ccc(F)cc2)c1C1CCNCC1`: the Potency result was “inactive”.

Turning to `CN(C(=N)N)c1ccc(/C=C2\C=Cc3ccccc32)cc1`, the Potency result is “inactive”.

Turning to `Nc1ncnc2c1c(I)cn2[C@@H]1C[C@H](N)[C@@H](O)[C@H]1O`, the Potency entry is “inactive”.

On to `O=C(c1cnn2c1NC(=C1CC1)C=C2C(F)F)N1CCc2ccccc2C1`, for which the Potency result was “inactive”.

As for `C=C1C=C(C(F)F)n2ncc(C(=O)NCCc3ccccc3OC)c2N1`, the Potency result is “inactive”.

With `CC(C)CC(CO)N1CCN(C(=O)c2ccc(Cl)cc2Cl)CCC1=O` (configuration not stated), the Potency entry was “inactive”.

Turning to `CC1(C)Cc2ccccc2-c2c[nH]c(=O)n21`, the Potency entry is “inactive”.

On to `O=C1CSC2(C(=O)N(Cc3ccccc3)c3ccccc32)N1c1cccc(F)c1` (configuration not stated), for which the Potency result is “inactive”.

In the case of `CCc1ccc(NC(=O)CN2CCSc3ccc(S(=O)(=O)N4CCCC4)cc32)cc1`, the Potency result was “inactive”.

Turning to `Cc1ccc(-c2nc3ccccn3c2Nc2ccc(F)cc2)o1`, the Potency result was “inactive”.

Regarding `O=C(Oc1ccc([N+](=O)[O-])cc1)c1ccc2ccccc2n1`, the Potency entry was “inactive”.

As for `CSc1ccc(C2C(C(=O)Nc3ccccc3)=C(C)Nc3nc4ccccc4n32)cc1` (configuration not stated), the Potency result is “inactive”.

Consider `Cc1ccc(C)c(N2CCN(C(=O)CCc3nc4ccccc4[nH]3)CC2)c1`, for which the Potency was 15.8 µM (active).

As for `O=C(CC(=O)c1cccnc1)c1ccccc1`, the Potency is 15.8 µM (active).

Turning to `COc1ccc(-c2c(-c3ccc(OC)cc3O)nc(C)nc2C(F)(F)F)cc1`, the Potency result was “inactive”.

`Cc1ccc(C=O)cc1Cl`: the Potency result was “inactive”.

As to `COc1c(C)c2c(c(O)c1C/C=C(\C)CCC(=O)O)C(=O)OC2`, the Potency is 7.08 µM (active).

Regarding `CCC1(C)CC(=O)NC1=O` (configuration not stated), the Potency entry is “inactive”.

For `CC(C)(C)OC(=O)N1CCC(c2c(C(=O)Nc3ccc4c(c3)OCO4)cnn2-c2ccccc2)CC1`, the Potency entry was “inactive”.

On to `Cc1nn(-c2ccc(F)cc2)c(-n2cccc2)c1C(=O)N1CCN(c2ccccc2)CC1`, for which the Potency result was “inactive”.

On to `Cc1ccc(C)c2sc(NC(=O)c3ccc(S(=O)(=O)N4CCCC4)cc3)nc12`, for which the Potency result was “inactive”.

On to `CC(=O)NC(=S)NNC(=O)c1ccc(Br)cc1`, for which the Potency was 12.6 µM (active).

With `CC1CC2C3CCC4=CC(=O)C=C[C@]4(C)[C@@]3(F)[C@@H](O)C[C@]2(C)[C@@]1(O)C(=O)CO` (some centres not stated), the Potency result is “inactive”.

Regarding `C=C1C=C(C)n2ncc(C(=O)Nc3ccccc3O)c2N1`, the Potency result is “inactive”.

Consider `Cc1ccc(-n2c(SCC(=O)c3ccccc3)nc3c([nH]c4ccccc43)c2=O)cc1`, for which the Potency result is “inactive”.

Take `CCOC(=O)c1c(NC(=O)c2ccc(S(=O)(=O)N3CCCC(C)C3)cc2)sc2c1CCN(C(C)C)C2` (configuration not stated): the Potency result is “inactive”.

Regarding `CCC(C)N(c1ccc(/C=C/c2ccnc3ccccc23)cc1)C(C)CC` (configuration not stated), the Potency result was “inactive”.

On to `CCc1ccccc1NC(=O)/C(=C/c1ccccc1)c1ccccc1`, for which the Potency result was “inactive”.

`CN(O)C(=S)c1ccccc1`: the Potency is 3.55 µM (active).

As to `Cc1cccc(-c2nnc(SC(C)C(=O)Nc3ccccc3)n2C)c1` (configuration not stated), the Potency entry was “inactive”.

Take `O=C1COc2ccc(-c3csc(-c4ccc(Cl)cc4)n3)cc2N1`: the Potency result is “inactive”.

For `Cc1cccc(-n2ccnc2SCC(=O)Nc2cc(C(F)(F)F)ccc2Cl)c1`, the Potency entry is “inactive”.

On to `CCCSc1nc2sc3c(c2c(=O)n1-c1cccc(Br)c1)CC(C)(C)OC3`, for which the Potency result was “inactive”.

`CN(C)Cc1cn(-c2ccccc2)nc1-c1ccccc1`: the Potency result was “inactive”.

On to `Nc1ncnc2nnsc12`, for which the Potency result is “inactive”.

Regarding `c1ccc(Cn2nnc3c(N4CCCCC4)ncnc32)cc1`, the Potency entry was “inactive”.

As to `Cc1ccc(-c2nnc3ccc(SCC(N)=O)nn23)cc1`, the Potency result was “inactive”.

Regarding `COc1cc2nc(N3CCCN(C)CC3)nc(NC(C)C)c2cc1OC`, the Potency entry is “inactive”.

On to `COc1ccc(Cn2c(=O)[nH]c3cc(C(=O)N4CCN(C(=O)c5ccco5)CC4)ccc3c2=O)cc1`, for which the Potency entry was “inactive”.

For `COc1cc2[nH]c(C)c(CCN3CCN(c4ccccc4)CC3)c2cc1OC`, the Potency result was “inactive”.

As for `O=C(COc1ccccc1C(=O)Nc1ccccc1)Nc1cccc(F)c1`, the Potency result was “inactive”.

Consider `CCCCOc1ccc(C(=O)NO)cc1`, for which the Potency entry is “inactive”.

In the case of `CCCCCCC1(C)NC(c2ccc3c(c2)OCO3)=CC(c2ccccc2O)N1` (configuration not stated), the Potency entry was “inactive”.

For the compound `O=C(O)C1=C/C(=C/C=[N+]2c3cc(O)c(O[C@H]4OC(CO)[C@@H](O)[C@@H](O)[C@@H]4O)cc3C[C@@H]2C(=O)[O-])C[C@H](C(=O)O)N1` (some centres not stated), the Potency entry was “inactive”.

For `CCCCNC(=O)Cn1c(SCc2cccc(Cl)c2)nc2ccncc21`, the Potency entry was “inactive”.

On to `Cc1nn(C)c(Oc2ccc(Cl)cc2)c1C=O`, for which the Potency result was “inactive”.

`CCOc1ccccc1NC(=O)c1cccnc1`: the Potency entry was “inactive”.

For `CCOC(=O)C(=Cc1ccccc1)C(=O)c1ccccc1`, the Potency is 14.1 µM (active).
